# Data reported in the supplement of paper PMC7411640.
# Counter-ions that a name gives are not always drawn.
# System: MDA-MB-468
# Test: phospho-S6 immunofluorescence (DAPI-normalised), per-plate z-score; higher = higher phospho-S6 signal (less pathway suppression)
# Settings: 24 h
# Method: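 GPCR-targeted compound library (MedChemExpress HY-L006) tested on MDA-MB-468 PTEN-null TNBC cells in 384-well plates at 0.1, 1 or 10 uM, combined with vehicle, GDC0941 450 nM or lapatinib 1 uM, for 24 h. Phospho-S6 (S240/244) immunofluorescence normalised to DAPI and expressed as a per-plate z-score; values are the mean of biological triplicates.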
structure (smiles),measurement,setting,value
Cc1c(C(=O)NN2CCCCC2)nn(-c2ccc(Cl)cc2Cl)c1-c1ccc(I)cc1 (compound 10 µM),phospho-S6 immunofluorescence (z-score),co-treatment: GDC0941 450 nM,-1.91
same,phospho-S6 immunofluorescence (z-score),co-treatment: lapatinib 1 uM,-1.68
same,phospho-S6 immunofluorescence (z-score),co-treatment: vehicle,-2.82
CCN(CC)CCOC(=O)[C@@H](Cc1cccc2ccccc12)C[C@@H]1CCCO1 [Naftidrofuryl (oxalate)] (compound 10 µM),phospho-S6 immunofluorescence (z-score),co-treatment: GDC0941 450 nM,-1.27
same,phospho-S6 immunofluorescence (z-score),co-treatment: lapatinib 1 uM,-0.87
same,phospho-S6 immunofluorescence (z-score),co-treatment: vehicle,-1.37
CCCc1nc2c(C)cc(-c3nc4ccccc4n3C)cc2n1Cc1ccc(-c2ccccc2C(=O)O)cc1 [Telmisartan] (compound 10 µM),phospho-S6 immunofluorescence (z-score),co-treatment: GDC0941 450 nM,0.54
same,phospho-S6 immunofluorescence (z-score),co-treatment: lapatinib 1 uM,1.6
same,phospho-S6 immunofluorescence (z-score),co-treatment: vehicle,0.35
O=C(Nc1cccc(Cl)c1)c1ccccn1 (compound 10 µM),phospho-S6 immunofluorescence (z-score),co-treatment: GDC0941 450 nM,-1.46
same,phospho-S6 immunofluorescence (z-score),co-treatment: lapatinib 1 uM,0.72
same,phospho-S6 immunofluorescence (z-score),co-treatment: vehicle,-0.86
O=c1cc(C(Cl)(Cl)Cl)oc2ccc(Cl)cc12 (compound 10 µM),phospho-S6 immunofluorescence (z-score),co-treatment: GDC0941 450 nM,0.54
same,phospho-S6 immunofluorescence (z-score),co-treatment: lapatinib 1 uM,-0.11
same,phospho-S6 immunofluorescence (z-score),co-treatment: vehicle,0.44
CCCNS(=O)(=O)Nc1ncnc(OCCOc2ncc(Br)cn2)c1-c1ccc(Br)cc1 [Macitentan] (compound 10 µM),phospho-S6 immunofluorescence (z-score),co-treatment: GDC0941 450 nM,0.32
same,phospho-S6 immunofluorescence (z-score),co-treatment: lapatinib 1 uM,0.71
same,phospho-S6 immunofluorescence (z-score),co-treatment: vehicle,-0.16
CNC[C@H](O)c1ccc(O)c(O)c1 [L-Epinephrine (Bitartrate)] (compound 10 µM),phospho-S6 immunofluorescence (z-score),co-treatment: GDC0941 450 nM,0.93
same,phospho-S6 immunofluorescence (z-score),co-treatment: lapatinib 1 uM,2.5
same,phospho-S6 immunofluorescence (z-score),co-treatment: vehicle,-0.23
CNC(=C[N+](=O)[O-])NCCSCc1csc(CN(C)C)n1 [Nizatidine] (compound 10 µM),phospho-S6 immunofluorescence (z-score),co-treatment: GDC0941 450 nM,-1.38
same,phospho-S6 immunofluorescence (z-score),co-treatment: lapatinib 1 uM,0.52
same,phospho-S6 immunofluorescence (z-score),co-treatment: vehicle,1.38
O=C(Nc1cccc2c(=O)cc(-c3nnn[nH]3)oc12)c1ccc(OCCCCc2ccccc2)cc1 [Pranlukast (hemihydrate)] (compound 10 µM),phospho-S6 immunofluorescence (z-score),co-treatment: GDC0941 450 nM,1.61
same,phospho-S6 immunofluorescence (z-score),co-treatment: lapatinib 1 uM,1.07
same,phospho-S6 immunofluorescence (z-score),co-treatment: vehicle,0.31
CN(C)CCOC(C)(c1ccccc1)c1ccccn1 (configuration not stated) [Doxylamine (succinate)] (compound 10 µM),phospho-S6 immunofluorescence (z-score),co-treatment: GDC0941 450 nM,0.33
same,phospho-S6 immunofluorescence (z-score),co-treatment: lapatinib 1 uM,-0.64
same,phospho-S6 immunofluorescence (z-score),co-treatment: vehicle,0.58
OC(CCCN1CCCCC1)(c1ccccc1)c1ccccc1 [Diphenidol (hydrochloride)] (compound 10 µM),phospho-S6 immunofluorescence (z-score),co-treatment: GDC0941 450 nM,0.19
same,phospho-S6 immunofluorescence (z-score),co-treatment: lapatinib 1 uM,1.09
same,phospho-S6 immunofluorescence (z-score),co-treatment: vehicle,0.38
NC(=O)NC1NC(=O)NC1=O (configuration not stated) [Allantoin] (compound 10 µM),phospho-S6 immunofluorescence (z-score),co-treatment: GDC0941 450 nM,0.67
same,phospho-S6 immunofluorescence (z-score),co-treatment: lapatinib 1 uM,0.13
same,phospho-S6 immunofluorescence (z-score),co-treatment: vehicle,-0.01
CCC(=O)O[C@]1(C(=O)CCl)[C@@H](C)C[C@H]2[C@@H]3CCC4=CC(=O)C=C[C@]4(C)[C@@]3(F)[C@@H](O)C[C@@]21C [Clobetasol propionate] (compound 10 µM),phospho-S6 immunofluorescence (z-score),co-treatment: GDC0941 450 nM,-0.19
same,phospho-S6 immunofluorescence (z-score),co-treatment: lapatinib 1 uM,-0.09
same,phospho-S6 immunofluorescence (z-score),co-treatment: vehicle,0.7
COc1cc(C(=O)NCc2ccc(OCCN(C)C)cc2)cc(OC)c1OC [Trimethobenzamide hydrochloride] (compound 10 µM),phospho-S6 immunofluorescence (z-score),co-treatment: GDC0941 450 nM,0.29
same,phospho-S6 immunofluorescence (z-score),co-treatment: lapatinib 1 uM,1.09
same,phospho-S6 immunofluorescence (z-score),co-treatment: vehicle,0.51
